Reference: PubChem BioAssay (NCATS)
Values joined by “and” are separate entries in the source; they are usually repeats but may differ in a detail not shown here. Equal entries are not always repeated. Results filed as inconclusive are left out. Entries that show only a call come without a potency. Active and inactive are the calls of the source. Unless noted, calls come from the whole dose curve; as a rule, active = well fitted curve in the direction sought with a large enough effect; inconclusive = small, poorly fitted or top-dose-only effect, or another doubt; inactive = no such curve, though single readings can be large; an effect the other way counts as inactive or inconclusive.

How the values were obtained:
[1] = Cell Viability - Hek293 (AID 427;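 active = compounds whose dose-response curve shows a full or clear partial loss of cell viability, called from curve shape rather than a numeric limit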;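 note: potency is the fitted concentration of half-maximal effect; cells exposed to compound for 40 hours at 37 °C before reading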); conditions: qHTS
Method in brief: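 Luminescent ATP read-out (CellTiter-Glo, 20 min RT) after 40 hr compound exposure at 37 °C in complete medium. Signal normalized to DMSO (basal) and 100 uM tamoxifen (100% inhibition); concentration-response fitted with the standard Hill equation to give AC50.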

[2] = Cellular Toxicity (caspase-3) Jurkat (AID 655); conditions: Jurkat caspase-3 activation, luminescence; caspase-3 activation: at 92.2 µM (top of the series), DMSO = 0%, tamoxifen = 100%;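 note: cells exposed to compound for 16 h at 37 °C before reading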
Method in brief: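 Luminescent caspase-3/7 readout (aminoluciferin substrate cleavage) in human T-cell leukemia Jurkat cells after 16 hr compound exposure. Concentration-response normalized to DMSO and 100 uM tamoxifen; AC50 by standard Hill equation.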

[3] = Cellular Toxicity (caspase-3) BJ (AID 658);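 note: cells exposed to compound for 16 hours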
Method in brief: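 qHTS, BJ fibroblasts, 1000 cells/well; 5 hr preincubation, 16 hr compound, 37 °C; Caspase-Glo 3/7 reagent, 1 hr RT; luminescence. DMSO = 0%, 10 uM staurosporine = 100%. Hill-equation AC50.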

[4] = MultiTox-Fluor Cytotoxicity Assay - LYMP1-002 - Live Cells (AID 955);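 note: cells exposed to compound for 16 hours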
Method in brief: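 In this qHTS viability format, lymphoblastoid cells (LYMP1-002, human) received compound for 16 hr at 37 C. Fluorogenic GF-AFC cleavage by viable cells was detected at 405/510 nm after 1 h at room temperature.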

[5] = MultiTox-Fluor Cytotoxicity Assay - LYMP1-003 - Dead Cells (AID 961); note: nearly all actives have a fitted effect of over 70% in size
Method in brief: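 Human lymphoblastoid LYMP1-003 cells (2500/well) were treated with compounds for 16 hr at 37 C in complete medium. Dead-cell protease release was read by bis-AAF-R110 fluorescence (Ex/Em 485/520). AC50 came from Hill fits, normalized to DMSO and 15 uM tetraoctylammonium bromide.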

[6] = MultiTox-Fluor Cytotoxicity Assay - LYMP1-003 - Live Cells (AID 962);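 note: cells exposed to compound for 16 hours at 37 °C; cytotoxic hits lower the live-cell protease signal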
Method in brief: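 Human lymphoblastoid line LYMP1-003 in complete culture medium, treated 16 hr with titrated compounds. Viable cells quantified via cell-permeant GF-AFC substrate fluorescence; AC50 derived by Hill fitting.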

[7] = Cell Viability - LYMP1-003 - Assay at 24 hr (AID 963)
Method in brief: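 The lymphoblastoid line was treated with titrated compounds for 24 hours, and viable cell number estimated from luciferase-based ATP luminescence.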

[8] = Cell Viability - LYMP1-003 - Assay at 40 hr (AID 964); note: nearly all actives have a fitted effect of over 60% in size
Method in brief: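 Acute toxicity is scored as a concentration-dependent loss of intracellular ATP in LYMP1-003 cells (2500/well, complete medium) after 40 hr at 37 C, measured by CellTiter-Glo luminescence; AC50 values derive from standard Hill modelling.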

[9] = Cell Viability - LYMP2-003 (AID 965);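 note: cells exposed to compounds for 24 h before reading; nearly all actives have a fitted effect of over 50% in size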
Method in brief: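 CellTiter-Glo luminescence (cellular ATP) after 24 h compound exposure at 37 C in complete medium; 2500 cells/well, 5 h settling beforehand. Concentration-response fitted to standard Hill equation for AC50. Tetraoctylammonium bromide served as positive control.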

[10] = Cell Viability - LYMP2-017 (AID 972);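 note: cells exposed to compound for 24 hours at 37 °C; nearly all actives have a fitted effect of over 55% in size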; note: potency is the fitted concentration of half-maximal effect
Method in brief: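 In this qHTS format, lymphoblastoid cells in complete medium receive test compound for a day at 37 C before ATP content is quantified by luciferase luminescence. Reported AC50 figures come from standard Hill-equation curve fitting.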

[11] = Cell Viability - LYMP2-007 (AID 979);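 note: cells exposed to compound for 24 h before reading; nearly all actives have a fitted effect of over 60% in size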; note: potency is the fitted concentration of half-maximal effect
Method in brief: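 Measured via luciferase-based ATP quantitation: lymphoblastoid cells, 24 hr compound exposure at 37 C, AC50 from Hill fits.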

[12] = Cell Viability - LYMP2-008 (AID 980); note: nearly all actives have a fitted effect of over 60% in size; note: potency is the fitted concentration of half-maximal effect
Method in brief: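 Measured: ATP-dependent luminescence, proportional to viable cell number, in human lymphoblastoid cells treated 24 hr with compound in complete culture medium. Values are AC50s from Hill-equation modelling of qHTS titrations.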

[13] = Cell Viability - LYMP1-002 - Assay at 40 hr (AID 994); note: nearly all actives have a fitted effect of over 60% in size
Method in brief: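 Concentration-dependent ATP loss after 40 hr treatment at 37 C defined toxicity; AC50 values were obtained by fitting the standard Hill equation.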

[14] = qHTS assay for small molecule agonists of retinoid X receptor alpha signaling (AID 588544; calls by dose curve); conditions: HEK293T RXRa-UAS-bla, beta-lactamase reporter, 18 h; 530 nm emission
[15] = biological target: Retinoic acid receptor RXR-alpha (Homo sapiens) (UniProt P19793); test: as above
Retinoic acid receptor RXR-alpha (Homo sapiens), sequence (P19793 whole entry, looked up): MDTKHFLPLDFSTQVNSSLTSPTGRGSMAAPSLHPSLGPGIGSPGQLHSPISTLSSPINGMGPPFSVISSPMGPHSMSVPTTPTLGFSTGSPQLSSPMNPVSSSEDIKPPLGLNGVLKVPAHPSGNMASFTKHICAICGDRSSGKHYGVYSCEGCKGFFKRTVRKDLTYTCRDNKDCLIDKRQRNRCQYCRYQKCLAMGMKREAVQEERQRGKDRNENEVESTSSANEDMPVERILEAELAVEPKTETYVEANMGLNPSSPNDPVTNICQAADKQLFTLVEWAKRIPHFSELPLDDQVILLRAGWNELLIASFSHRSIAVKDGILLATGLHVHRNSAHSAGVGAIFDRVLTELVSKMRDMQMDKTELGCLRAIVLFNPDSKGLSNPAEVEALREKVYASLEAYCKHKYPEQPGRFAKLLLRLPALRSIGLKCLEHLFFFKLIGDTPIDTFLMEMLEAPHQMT

Row | Structure (SMILES) | Potency [1] | caspase-3 activation [2] | outcome [3] | outcome [4] | Potency [5] | outcome [6] | outcome [7] | Potency [8] | Potency [9] | Potency [10] | Potency [11] | Potency [12] | Potency [13] | max response [14] | outcome [15]
1 | COC(=O)c1ccccc1N | > 92 µM (inactive) | 1.63% (inactive) | inactive | inactive | inactive | inactive | inactive | inactive | inactive | inactive | inactive | inactive | inactive | -15.1% | inactive
2 | CCN(CC)N=O | > 92 µM (inactive) | 1.16% (inactive) | inactive | inactive | inactive | inactive | inactive | inactive | inactive | inactive | inactive | inactive | inactive | -8.19% | inactive
3 | O=[N+]([O-])c1ccc(O)c([N+](=O)[O-])c1 | > 92 µM (inactive) | -6.84% (inactive) | inactive | inactive | inactive | inactive | inactive | inactive | inactive | inactive | inactive | inactive | inactive | -6.65% | inactive
4 | CCN(CC)CCO | > 92 µM (inactive) | 2.76% (inactive) | inactive | inactive | inactive | inactive | inactive | inactive | inactive | inactive | inactive | inactive | inactive | -4.75% | inactive
5 | Oc1cccc(Cl)c1 | > 92 µM (inactive) | 0.0873% (inactive) | inactive | inactive | inactive | inactive | inactive | inactive | inactive | inactive | inactive | inactive | inactive | -0.644% | inactive
6 | Cc1cccc(C)c1N | > 92 µM (inactive) | -0.00153% (inactive) | inactive | inactive | inactive | inactive | inactive | inactive | inactive | inactive | inactive | inactive | inactive | -2.21% | inactive
7 | CC(C)C#N | > 92 µM (inactive) | -1.09% (inactive) | inactive | inactive | inactive | inactive | inactive | inactive | inactive | inactive | inactive | inactive | inactive | -7.08% | inactive
8 | CC(C)OS(C)(=O)=O | > 92 µM (inactive) | 1.6% (inactive) | inactive | inactive | inactive | inactive | inactive | inactive | inactive | inactive | inactive | inactive | inactive | -2.85% | inactive
9 | CCSC(=O)N1CCCCCC1 | > 92 µM (inactive) | 0.302% (inactive) | inactive | inactive | inactive | inactive | inactive | inactive | inactive | inactive | inactive | inactive | inactive | -15.2% and -3.96% | inactive
10 | CCNCC | > 92 µM (inactive) | 0.736% (inactive) | inactive | inactive | inactive | inactive | inactive | inactive | inactive | inactive | inactive | inactive | inactive | -7.47% | inactive
11 | CCCCOCC1CO1 (configuration not stated) | > 92 µM (inactive) | -0.958% (inactive) | inactive | inactive | inactive | inactive | inactive | inactive | inactive | inactive | inactive | inactive | inactive | 5.09% | inactive
12 | C=CCOCC1CO1 (configuration not stated) | > 92 µM (inactive) | -0.0286% (inactive) | inactive | inactive | inactive | inactive | inactive | inactive | inactive | inactive | inactive | inactive | inactive | 1.34% | inactive
13 | BrCC(Br)(Br)Br | – | – | – | inactive | inactive | inactive | inactive | inactive | inactive | 15.8 µM (active) | 12.6 µM (active) | 39.8 µM (active) | inactive | 19.6% | inactive
